Test results published in PubChem BioAssay (Tox21).
Results filed as inconclusive are left out. Entries that show only a call come without a potency. More than one record can exist for a structure, and the calls need not agree. The source made the active and inactive calls. Unless noted, calls follow the shape of the full dose curve. Residues, ends and D or L forms follow the SMILES beside them.

Target: Nuclear receptor ROR-gamma (Homo sapiens) (UniProt P51449)
Assay: qHTS assay to identify small molecule antagonists of the retinoid-related orphan receptor gamma (ROR-gamma) signaling pathway (AID 1159521; active = well fitted inhibition curve with a large enough effect in the repeat runs; also: nearly all actives have a fitted effect of over 50% in size;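 as to activity change, negative = inhibition: CHO cells with doxycycline inducible ROR-gamma driving an RORE luciferase reporter; top concentration of the series differs between compounds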)
Conditions: Tet-on RORgamma CHO cells, RORE-luciferase, 16 h; series mostly up to 92.4 µM; activity change, negative = inhibition: at the top concentration
Summary of the method: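 CHO Tet-on RORγ, RORE-luc reporter. Cpd 2 h pre-incubation, then dox hyclate 1 uM final, 16 h, 37 C/5% CO2. ONE-Glo luminescence; decrease = antagonist.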
Potency is read from the fitted curve at half-maximal effect.

Row | Compound | Potency | activity change, negative = inhibition
1 | O=C(O)CCC(=O)O | inactive | –
2 | CCCC(O)C(CC)CO (stereo not given) | inactive | –
3 | CC(O)CO (stereo not given) | inactive | –
4 | CC(O)CN(CCN(CC(C)O)CC(C)O)CC(C)O (stereo not given) | inactive | –
5 | O=C(O)c1cccnc1 | inactive | –
6 | CC(=O)Nc1nnc(S(N)(=O)=O)s1 | inactive | –
7 | OC(Cn1cncn1)(Cn1cncn1)c1ccc(F)cc1F | inactive | –
8 | O=C(O)c1cccc([N+](=O)[O-])c1 | inactive | –
9 | CC(O)C(=O)O (stereo not given) | inactive | –
10 | Nc1ccn([C@H]2CC[C@@H](CO)O2)c(=O)n1 | inactive | –
11 | CC1(C)[C@@H]2CC[C@@]1(C)C(=O)C2 | inactive | –
12 | Cc1ccccc1C(OCCN(C)C)c1ccccc1 (stereo not given) | – | -15.3% [at 42.5 µM] (inactive)
13 | COC(=O)[C@H](Cc1ccccc1)NC(=O)[C@@H](N)CC(=O)O (H-Asp-Phe-OMe) | inactive | –
14 | O=C1NC(=O)c2ccccc21 | inactive | –
15 | Cc1ccc(C)c(OCCCC(C)(C)C(=O)O)c1 | inactive | –
16 | CC(=O)OCC(COC(C)=O)OC(C)=O | inactive | –
17 | C1N2CN3CN1CN(C2)C3 | inactive | –
18 | O=c1cc[nH]c(=S)[nH]1 | inactive | –
19 | CCCNC(=O)NS(=O)(=O)c1ccc(Cl)cc1 | inactive | –
20 | Nc1ccc(O)c(C(=O)O)c1 | inactive | –
21 | NC(N)=NC(=O)c1nc(Cl)c(N)nc1N | inactive | –
22 | CC(C)[C@@H]1CC[C@@H](C)C[C@H]1O | inactive | –
23 | Cc1ccc(S(=O)(=O)NC(=O)NN2CCCCCC2)cc1 | inactive | –
24 | c1ccc2[nH]ccc2c1 | 1.35 µM (active) and inactive | –
25 | CCCCC(CC)COC(=O)/C=C/c1ccc(OC)cc1 (stereo not given) | inactive | –
26 | COc1ccc2[nH]cc(CCNC(C)=O)c2c1 | inactive | –
27 | O=C(O)CCCCCCCC(=O)O | inactive | –
28 | NC(=O)NC1NC(=O)NC1=O (stereo not given) | inactive | –
29 | O=NO | inactive | –

Test system: not listed separately
Assay: qHTS assay to identify small molecule agonists of the AP-1 signaling pathway - cell viability counter screen (AID 1159525); also: nearly all actives have a fitted effect of over 55% in size
Conditions: ME-180 (cervical carcinoma) AP-1-bla cells viability, ATP luminescence, 5 h; series mostly up to 76.8 µM; viability change, negative = cytotoxic: at the top concentration
Summary of the method: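 AP-1-bla ME-180 cells in Opti-MEM with 0.5% dialyzed FBS, compound exposure 5 h at 37 C in 15-point titration. Viability read in the same wells as ATP content by CellTiter-Glo luminescence, normalised to tetra-n-octylammonium bromide and DMSO controls.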

Row | Compound | Potency
30 | O=C(O)CCC(=O)O | inactive
31 | CCCC(O)C(CC)CO (stereo not given) | inactive
32 | CC(O)CO (stereo not given) | inactive
33 | CC(O)CN(CCN(CC(C)O)CC(C)O)CC(C)O (stereo not given) | inactive
34 | O=C(O)c1cccnc1 | inactive
35 | O=C(O)C(=O)O | inactive
36 | CC(=O)Nc1nnc(S(N)(=O)=O)s1 | inactive
37 | OC(Cn1cncn1)(Cn1cncn1)c1ccc(F)cc1F | inactive
38 | O=C(O)c1cccc([N+](=O)[O-])c1 | inactive
39 | CC(O)C(=O)O (stereo not given) | inactive
40 | Nc1ccn([C@H]2CC[C@@H](CO)O2)c(=O)n1 | inactive
41 | CC1(C)[C@@H]2CC[C@@]1(C)C(=O)C2 | inactive
42 | Cc1ccccc1C(OCCN(C)C)c1ccccc1 (stereo not given) | inactive
43 | Nc1ccc(S(=O)(=O)Nc2nccs2)cc1 | inactive
44 | COC(=O)[C@H](Cc1ccccc1)NC(=O)[C@@H](N)CC(=O)O (H-Asp-Phe-OMe) | inactive
45 | O=C1NC(=O)c2ccccc21 | inactive
46 | CCCCCCCCCCCCCCCC(=O)O | inactive
47 | Cc1ccc(C)c(OCCCC(C)(C)C(=O)O)c1 | inactive

Row | Compound | Potency
48 | CC(=O)OCC(COC(C)=O)OC(C)=O | inactive
49 | C1N2CN3CN1CN(C2)C3 | inactive
50 | O=c1cc[nH]c(=S)[nH]1 | inactive
51 | CCCNC(=O)NS(=O)(=O)c1ccc(Cl)cc1 | inactive
52 | Nc1ccc(O)c(C(=O)O)c1 | inactive
53 | NC(N)=NC(=O)c1nc(Cl)c(N)nc1N | inactive
54 | CC(C)[C@@H]1CC[C@@H](C)C[C@H]1O | inactive
55 | Cc1ccc(S(=O)(=O)NC(=O)NN2CCCCCC2)cc1 | inactive
56 | O=C(c1ccccc1)c1ccccc1 | inactive
57 | O=C1CN(/N=C/c2ccc([N+](=O)[O-])o2)C(=O)N1 | inactive
58 | c1ccc2[nH]ccc2c1 | 42.9 µM (active) and inactive
59 | CCCCC(CC)COC(=O)/C=C/c1ccc(OC)cc1 (stereo not given) | inactive
60 | COc1ccc2[nH]cc(CCNC(C)=O)c2c1 | inactive
61 | O=C(O)CCCCCCCC(=O)O | inactive
62 | NC(=O)NC1NC(=O)NC1=O (stereo not given) | inactive
63 | CCCC(CCC)C(=O)O | inactive
64 | O=NO | inactive
65 | Cc1noc(NS(=O)(=O)c2ccc(N)cc2)c1C | inactive
